Compound activity: PubChem, National Center for Advancing Translational Sciences (NCATS)
HT1080NT lethal = kills 2HG-producing HT-1080-NT fibrosarcoma cells | Potency, µM (titrated, usually from 46.1 µM), usual class: cytotoxic | HT-1080-NT fibrosarcoma viability, CellTiter-Glo ATP luminescence, 48 h | 360,000 compounds, 1.6% hits | AID 686970;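 further: NT is the 2HG producing partner of a matched IDH1 knockdown line; nearly all actives have a fitted effect of over 55% in size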
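A 48-hour cytotoxicity screen used HT-1080-NT cells plated 2 hours before compound delivery. ATP-based CellTiter-Glo luminescence measured viability, normalized to DMSO and no-cell controls.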
KB-V1 cytotox = kills drug-selected multidrug resistant KB-V1 cells; KB-V1 MDR cells viability, CellTiter-Glo, 72 h; Potency, µM (highest dose often 46.1 µM), most hits filed as cytotoxic; 400,000 compounds, 3.4% hits; further: nearly all actives have a fitted effect of over 60% in size
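KB-V1 cells (P-gp-expressing MDR subline of KB-3-1) in phenol-red-free DMEM with 10% FBS were exposed to library compounds over a concentration series for 72 h at 37 degrees C. Viability read by CellTiter-Glo luminescence; concentration-effect curves fitted after normalization.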
SW480 rereplic = DNA re-replication induction in SW480 cells; SW480 DNA re-replication, Hoechst DNA content imaging, 48 h; Potency, µM (series often up to 46.1 µM), most hits filed as activators; 340,000 compounds, 1.8% hits; AID 624297; further: nearly all actives have a fitted effect of over 55% in size
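Image-based read-out: total Hoechst fluorescence of nuclei (405 nm excitation, 500-530 nm emission), with hits raising the fraction of high-intensity nuclei. SW480 colon cells incubated 48 hr with compounds at 37 C.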
KB-3-1 tox = kills parental KB-3-1 adenocarcinoma cells; KB-3-1 viability, CellTiter-Glo ATP luminescence, 72 h; 400,000 compounds, 1.4% hits; Potency, µM (doses to about 46.1 µM), most hits filed as cytotoxic; further: nearly all actives have a fitted effect of over 60% in size
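Cytotoxicity measured as CellTiter-Glo luminescence after 72 h at 37 C. Compound titrations were pinned onto drug-naive KB-3-1 parental adenocarcinoma cells grown in DMEM with 10% FBS, and normalized data fitted to concentration-response curves.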
MCF10A rerep = DNA re-replication induction in MCF 10a cells; MCF 10A DNA re-replication, Hoechst nuclear intensity, 48 h; Potency, µM (series often up to 46.1 µM), usual class: activators; 350,000 compounds, 2.9% hits; further: nearly all actives have a fitted effect of over 50% in size
HT1080 IDH1KD tx = kills HT-1080 cells with IDH1 knockdown | HT-1080 IDH1 knockdown viability, ATP luminescence, 48 h | Potency, µM (series often up to 46.1 µM), usual class: cytotoxic | 360,000 compounds, 2% hits
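Assay cells: HT-1080 with IDH1 knockdown, 750 per well, RPMI/5% FBS. Exposure: 48 h at 37 °C following 2 h pre-incubation. Read: CellTiter-Glo luminescence; fitted concentration-response, curve class assigned.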
Each line names hits and unclear results; the compound was inactive in the other large screens. Hits are enriched below; roughly 8% of the tested compounds scored in any of these assays. The call rests on the fitted dose curve; in most records, active means well fitted curve in the direction sought with a large enough effect; inconclusive means small, poorly fitted or top-dose-only effect, or another doubt; inactive means no such curve, though single readings can be large; an effect the other way counts as inactive or inconclusive.

Cc1cc(C)c(C)c(S(=O)(=O)N2CCN(c3ccccn3)CC2)c1C	KB-V1 cytotox inconclusive
Cc1ccc(C2N(c3cccc(Cl)c3)C(=O)N3CCCN23)cc1 (configuration not stated)	none
CCCCn1c2c(c(=N)c3ccccc31)CCC2	HT1080NT lethal inconclusive, KB-3-1 tox inconclusive
O=C(NC(c1ccc(Cl)cc1)c1cnccn1)C1CCN(CCOc2ccc(F)cc2)CC1 (configuration not stated)	HT1080NT lethal inconclusive, HT1080 IDH1KD tx inconclusive (no result: SW480 rereplic, MCF10A rerep)
CC(C(=O)Nc1cc([N+](=O)[O-])ccc1Cl)N1CCN(c2ccccc2O)CC1 (configuration not stated)	HT1080NT lethal inconclusive, KB-V1 cytotox 10.3µM, KB-3-1 tox inconclusive, MCF10A rerep inconclusive, HT1080 IDH1KD tx inconclusive
Cc1c(C(C)C)c(=O)n(-c2ccc(S(=O)(=O)NCc3ccccc3)cc2)n1C	HT1080NT lethal inconclusive, KB-V1 cytotox 2.6µM, KB-3-1 tox inconclusive, HT1080 IDH1KD tx inconclusive
COc1cc2nc(Cl)nc(NC3CCN(C)CC3)c2cc1OC	none (no result: KB-V1 cytotox, SW480 rereplic, KB-3-1 tox, MCF10A rerep)
CC(C)Cn1nc(NS(=O)(=O)c2cccc3nonc23)c2cc3ccccc3nc21	none
Cc1nn(-c2ccccc2)c(C)c1/C=N/NC(=O)CSc1nnc(-c2ccccc2)n1-c1ccc(Cl)cc1	MCF10A rerep inconclusive
COc1ccc2nc(NC(=O)c3ccccc3[N+](=O)[O-])sc2c1	none
CCOC(=O)Nc1ccc(OC)c([N+](=O)[O-])c1	KB-V1 cytotox inconclusive, MCF10A rerep inconclusive
O=[N+]([O-])c1ccccc1C=NNc1ccccc1	HT1080NT lethal inconclusive, HT1080 IDH1KD tx inconclusive
Cc1ccccc1N1CCN(CCC(=O)Nc2ccc(F)cc2)CC1	KB-V1 cytotox 18µM, KB-3-1 tox inconclusive
CCN(CC)C(=O)C1CCCN(Cc2ccccc2C(F)(F)F)C1 (configuration not stated)	none
CCc1cc(OCCCCNCc2ccccc2)ccc1Cl	HT1080NT lethal 23µM, KB-V1 cytotox inconclusive, SW480 rereplic inconclusive, KB-3-1 tox inconclusive, MCF10A rerep inconclusive, HT1080 IDH1KD tx inconclusive
O=C(NCC(c1ccco1)N1CCc2ccccc21)c1ccccc1F (configuration not stated)	KB-V1 cytotox inconclusive
COC(=O)c1[nH]c2ccc(C)cc2c1NC(=O)c1ccccc1[N+](=O)[O-]	KB-V1 cytotox 16.4µM, MCF10A rerep inconclusive
CC(=O)CC1N(S(=O)(=O)c2ccc(C)cc2)c2ccccc2N1S(=O)(=O)c1ccc(C)cc1	KB-V1 cytotox inconclusive (no result: SW480 rereplic, MCF10A rerep)
CCC/C=N/NC(=O)c1[nH]c2c([N+](=O)[O-])cccc2c1C	HT1080NT lethal inconclusive, SW480 rereplic 18µM, KB-3-1 tox 23µM, MCF10A rerep 6.5µM, HT1080 IDH1KD tx inconclusive
Cc1c(C(=O)NCc2cccnc2)oc2ccccc12	KB-V1 cytotox 16µM
O=C(NCc1ccccc1)C1C(c2ccc3c(c2)OCO3)=Nc2ccccc2N1C(=O)c1ccco1 (configuration not stated)	HT1080NT lethal 13µM, KB-V1 cytotox inconclusive, KB-3-1 tox 7.3µM, HT1080 IDH1KD tx 8.2µM (no result: SW480 rereplic, MCF10A rerep)
COc1ccc(N2CCN(C(=O)COC(=O)COc3ccc(C#N)cc3)CC2)cc1	none
CN(C)C(=O)CSc1cccc2cccnc12	HT1080NT lethal inconclusive, KB-V1 cytotox inconclusive, SW480 rereplic 5.17µM, KB-3-1 tox inconclusive, MCF10A rerep inconclusive, HT1080 IDH1KD tx inconclusive
CCOC(=O)c1c(C)[nH]c(C2=NNC(=Nc3ccccc3OC)SC2)c1C	HT1080NT lethal inconclusive, KB-V1 cytotox inconclusive, SW480 rereplic inconclusive, KB-3-1 tox 18µM, HT1080 IDH1KD tx inconclusive
Cc1ccc2[nH]cc(C(=O)CN3CCN(c4ccccc4F)CC3)c2c1	KB-V1 cytotox 10µM
CC(=O)C1=C(O)C(=O)N(c2ccc(Br)cn2)C1c1ccccc1[N+](=O)[O-] (configuration not stated)	HT1080NT lethal inconclusive
Cc1ccc(C(=O)N/N=C/c2cn(Cc3ccccc3)c3ccccc23)cn1	KB-V1 cytotox inconclusive, SW480 rereplic inconclusive, KB-3-1 tox 16.4µM, MCF10A rerep inconclusive
NNC(=O)CSc1cccc2cccnc12	none
O=C(Nc1ccccc1)c1nc(S(=O)(=O)Cc2ccccc2F)ncc1Cl	none (no result: HT1080NT lethal, SW480 rereplic, MCF10A rerep, HT1080 IDH1KD tx)
COc1ccc(-c2cc(C(F)(F)F)n3nc(C(=O)N4CCN5CCCC5C4)cc3n2)cc1OC (configuration not stated)	SW480 rereplic inconclusive, MCF10A rerep 12µM
S=c1nc[nH]c2nc[nH]c12	HT1080NT lethal 2.31µM, KB-V1 cytotox 1.16µM, KB-3-1 tox 0.82µM, MCF10A rerep inconclusive, HT1080 IDH1KD tx 1.84µM
CC1Cc2ccccc2N1C(=S)Nc1ccc(S(N)(=O)=O)cc1 (configuration not stated)	KB-V1 cytotox 18.4µM, KB-3-1 tox inconclusive
Nc1nc(-c2ccccc2)c(N=Nc2ccccc2Cl)s1	HT1080NT lethal inconclusive, KB-3-1 tox inconclusive, MCF10A rerep inconclusive, HT1080 IDH1KD tx 18µM
COc1ccc(-c2ccnc(-c3ccc(OCCCF)cc3)n2)cc1	KB-V1 cytotox inconclusive, SW480 rereplic inconclusive, KB-3-1 tox inconclusive, MCF10A rerep 14.6µM
CC(=O)N(C)c1ccc(OCC(O)Cn2c3ccc(Cl)cc3c3cc(Cl)ccc32)cc1 (configuration not stated)	KB-V1 cytotox 21µM, SW480 rereplic inconclusive, KB-3-1 tox 21µM, MCF10A rerep inconclusive, HT1080 IDH1KD tx inconclusive
N#CC1=C(Nc2ccccc2)SC=C(c2ccc(Cl)c(Cl)c2)N=C1N1CCOCC1	MCF10A rerep 16.4µM
CC(=O)OCc1ccc(C2=CC(=O)CC(C)(C)C2=O)cc1	none (no result: SW480 rereplic, MCF10A rerep)
COCCCNC(=O)c1cc(Cc2ccccc2)sc1N	none (no result: SW480 rereplic, MCF10A rerep)
COC(=O)Cn1c(=O)c(C(=O)CCl)c(N)n(Cc2ccccc2)c1=O	KB-V1 cytotox inconclusive, SW480 rereplic inconclusive, KB-3-1 tox 13µM, MCF10A rerep 5.17µM
CN1CCN(c2ccc(CNS(=O)(=O)c3ccccc3)cc2)CC1	SW480 rereplic inconclusive, KB-3-1 tox inconclusive, MCF10A rerep inconclusive
CCOC(=O)/C(=C\c1cccnc1)C(=O)c1cc(C(C)=O)c(Nc2ccccc2)s1	HT1080NT lethal 5.8µM, KB-V1 cytotox 6.5µM, SW480 rereplic 3.7µM, KB-3-1 tox 3.3µM, MCF10A rerep 2.9µM, HT1080 IDH1KD tx 4.1µM
CN(C(=S)NC(=O)c1ccccc1)c1c(N)n(Cc2ccccc2)c(=O)[nH]c1=O	none
